mcGAS lum: inhibitors of mouse cGAS; inhibition, % at 12.5 µM; 160,000 tested, 0.15% active; recombinant cGAS, Kinase-Glo ATP depletion luminescence; Q8C6L5;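 also: 0% = negative control wells and 100% = reference inhibitor with no enzyme activity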
Target sequence (Q8C6L5 whole entry, looked up): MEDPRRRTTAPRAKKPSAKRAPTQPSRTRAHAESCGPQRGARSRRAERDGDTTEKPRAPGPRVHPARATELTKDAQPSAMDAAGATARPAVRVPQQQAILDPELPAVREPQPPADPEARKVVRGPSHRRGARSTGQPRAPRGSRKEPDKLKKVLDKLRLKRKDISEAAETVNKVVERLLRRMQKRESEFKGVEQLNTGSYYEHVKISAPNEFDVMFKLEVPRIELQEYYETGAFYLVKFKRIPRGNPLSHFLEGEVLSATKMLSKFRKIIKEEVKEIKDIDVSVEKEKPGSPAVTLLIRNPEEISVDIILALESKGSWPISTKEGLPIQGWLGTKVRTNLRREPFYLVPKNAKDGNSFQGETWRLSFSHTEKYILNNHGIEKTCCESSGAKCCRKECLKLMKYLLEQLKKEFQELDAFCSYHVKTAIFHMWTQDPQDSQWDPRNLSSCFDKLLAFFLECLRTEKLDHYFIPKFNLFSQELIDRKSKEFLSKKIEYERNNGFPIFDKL
hcGAS lum: human cGAS inhibition; Q8N884; recombinant h-cGAS, ATP depletion, Kinase-Glo luminescence; inhibition, % at 12.5 µM; 290,000 tested, 0.081% active;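 also: 0% = vehicle reaction and 100% = reaction without DNA for no activity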
NPYLR7 agonist: mosquito NPYLR7 agonism | AID 1259423 | 270,000 tested, 0.15% active | activation, % at 10 µM | HEK293T NPYLR7/Galpha15, GCaMP6s calcium fluorescence; in the data active = activation above about 40%;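 also: 0% = vehicle and 100% = reference agonist at the receptor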
* marks the source's active call; other numbers are inactive results; / = not tested or not shown; ! = not confirmed by another sample. Only some compounds are listed: those with a hit (about 0.3% of all), similar ones and a draw of the others. Rule as the data show it, unless noted: active = inhibition above about 40%; inactive = the rest.

SMILES	mcGAS lum	hcGAS lum	NPYLR7 agonist
O=c1[nH]c(CCl)nc2c1cnn2Cc1ccccc1	53.8*	-8.8	12.2
CNC(=O)[C@@H]1C[C@@H](N)CN1C(=O)c1ccc2c(c1)CCO2	-14.0	-3.3	14.7
COC(=O)[C@@H](NC1CCN(c2ccc(NC(=O)c3ccc(C)cc3C)cc2)CC1)C(C)C	-12.7	-8.8	2.6
CNC(=O)c1cccnc1N1CCC(N2CCCC(C(=O)N3CCCC3)C2)CC1 (centres undefined)	/	-3.9	8.4
CC(C)c1nccn1CCCNC(=O)C1(N)CC1	-5.4	4.4	-2.6
O=C1c2ccccc2-c2nc3ccccc3nc21	/	-0.7	2.3
CCN(CC)C(=O)Cn1c(=O)c2c(OC)c(C)cnc2n(C)c1=O	-8.6	-8.9	0.6
Cc1ccc(-c2onc3c2CCCC3)cc1NC(=O)/C=C/c1ccc(OC(F)(F)F)cc1	-3.4	-2.8	23.8
Nc1nc2nc(C(F)(F)F)[nH]c2c(=O)[nH]1	/	33.1	-4.4
O=C(CC(c1cccc([N+](=O)[O-])c1)c1c[nH]c2ccccc12)N1CCN(c2ccccc2F)CC1 (centres undefined)	-2.9	-1.0	2.6
CC(C)c1nnc(NC(=O)c2ccccc2Oc2ccccc2)s1	-4.1	-2.5	2.7
CC(=O)Nc1c(-c2cc(C)cc(C)c2)nc2cc(C)ccn12	0.8	-0.3	-3.8
CCCc1[nH]n(-c2ccc(Cl)c(Cl)c2)c(=O)c1/C=C1\NC(=O)N(Cc2ccc(C)cc2)C1=O	-8.8	-2.4	56.3*
O=c1oc2c(O)c(O)cc3c(=O)oc4c(O)c(O)cc1c4c23	/	43.2*	-10.2
CC(C)c1nccn1CCCNC(=O)c1ccc(N2CCCO2)nc1	/	-10.4	11.6
N#CC(=Cc1c(F)c(F)c(F)c(F)c1F)c1ccccn1	-3.9	-0.6	99.4*
CC1C(=O)N(c2cccc(F)c2)CCN1C(=O)C1CC1 (centres undefined)	-0.5	1.6	43.9*
Cn1cc(S(=O)(=O)Nc2ccc(F)cn2)nc1Cl	/	-4.1	-5.3
Cc1ccc(C2=NN(C(=O)CN3CCN(C)CC3)C(c3ccccc3Cl)C2)cc1 (centres undefined)	0.1	1.4	45.3*
COc1ccc(OC)c(NC(=O)N2CCN(CC(OCc3ccc(C(F)(F)F)cc3)c3ccc(Cl)cc3)CC2)c1 (centres undefined)	-4.2	1.5	19.1
CCN(CC)CC(=O)N1N=C(c2ccc(Cl)cc2)CC1c1ccco1 (centres undefined)	-3.1	4.6	-2.4
Nc1nc(-c2cc(I)c(O)c(I)c2)cs1	102.1*	65.8*	-2.0
O=C1c2ccccc2C(=O)C1c1ccnc2ccccc12	-1.5	-3.7	102.6*
COc1ccc(/C=C2\Oc3c4c(cc(C)c3C2=O)OCN(CC2CCCO2)C4)cc1OC (centres undefined)	3.3	1.0	14.6
CC(C)(CCl)C(=O)Nc1ccc(N2CCC(Cc3ccccc3)CC2)c(C(=O)NCC2CCCO2)c1 (centres undefined)	-3.8	-6.9	17.4
SMILES	mcGAS lum	hcGAS lum	NPYLR7 agonist
CCOc1cc(/C=N\Nc2ncnc3nc[nH]c23)ccc1O	/	-8.2	-1.2
O=C1NC(=S)S/C1=C\c1ccc(-c2ccccc2C(=O)O)o1	82.7*	65.6*	14.9
O=C1C=CC(=NC(=NS(=O)(=O)c2ccccc2)c2ccccc2)C=C1Cl	-3.2	-3.8	-2.2
O=C1c2ccccc2-c2nc3nonc3nc21	53.2*	1.4	-0.2
CCN1CCN(Cc2c(O)ccc3c2O/C(=C\c2cc4cc(Br)ccc4o2)C3=O)CC1	-2.9	-7.3	79.0*
Cc1nc2c(N3CCC(c4cc(-c5ccco5)n[nH]4)CC3)ncnc2o1	/	-8.3	9.8
CCCC1CCC(C(=O)Nc2nnc(SCC)s2)CC1 (centres undefined)	-6.4	-2.6	54.8*
COc1cccc2c1C(=O)c1c(O)c3c(c(O)c1C2=O)C[C@@](O)(C(C)=O)C[C@@H]3O[C@H]1C[C@H](N)[C@H](O)[C@H](C)O1	/	60.1*!	-2.2
CCOCCOc1nc(-c2ccccc2C)n(-c2ccc(NC(=O)CCCCl)cc2)n1	0.4	1.9	-0.9
CN(C(=O)CCl)c1nnc(C23CC4CC(CC(C4)C2)C3)s1	60.3*	-1.4	0.1
COc1ccc(/C=C\C(=O)Nc2cc(=O)n(C)c(=O)n2C)cc1OC	-7.2	-11.1	10.0
CCN1CCc2c(sc(NC(=O)CN3C(=O)CCC3=O)c2-c2nc3ccccc3s2)C1	44.1*	44.7*	23.6
COc1ccc(S(=O)(=O)Oc2ccccc2CN(C(=O)Nc2ccccc2OC)C2CC2)cc1	-8.8	-4.8	1.6
COc1ccc(/C=C2/SC(=S)N(CNc3ccc(OC)cc3)C2=O)cc1	/	-1.2	7.4
O=C(C1CCCO1)N1CCC(NCCOc2ccccc2Cl)CC1 (centres undefined)	/	-6.3	7.7
CC(Cn1ccnc1)NC(=O)c1ccccc1N(C)C(=O)c1cccs1 (centres undefined)	/	-2.4	4.7
CCN1CCc2c(sc(NC(C)=O)c2-c2nc3ccccc3s2)C1	94.2*	72.8*	5.2
CCN(CC)CCCC(C)NC(=O)c1cc(-c2ccc(OC)cc2)nc2cc(-c3ccccc3)nn12 (centres undefined)	90.5*	91.2*	11.8
CNC(=O)c1cnc(/C=C/c2csc(-c3ccsc3)n2)[nH]c1=O	/	2.4	67.1*
CSc1nc2c(cnn2Cc2ccccc2)c(=O)[nH]1	/	-8.4	-4.7
COc1ccc(Cl)cc1NC(=O)/C(C#N)=C/c1coc2ccc(C)cc2c1=O	/	11.2	49.6*
CC(C)(C)c1cc(C(C)(C)C)c(OCCBr)cc1OCCO	/	0.6	8.1
COc1ccc(NC(=O)CCC2CCN(C(=O)C(OC)c3ccccc3)CC2)c(OC)c1 (centres undefined)	/	-2.3	6.9
Cc1ccc(C2=NN(C(=O)CN3CCCC3)C(c3ccccc3F)C2)cc1 (centres undefined)	-6.3	-4.4	-4.4
Cc1c(Cl)cccc1NC(=O)C(C#N)C(=O)COc1ccc(F)cc1 (centres undefined)	-14.7	-2.7	22.3
SMILES	mcGAS lum	hcGAS lum	NPYLR7 agonist
Cn1c(C(C#N)=Cc2ccc([N+](=O)[O-])s2)nc2ccccc21	/	-4.2	9.8
C=CCCC(O)CNc1ccc(-n2nc(OCCOCC)nc2-c2ccccc2C)cc1 (centres undefined)	0.4	52.1*	-1.2
Cc1cc(=O)n2c(n1)NC(N1CCCCC1)=NC2c1ccccn1 (centres undefined)	/	-2.1	12.7
O=C1C(=Cc2ccccc2O)NC(=S)N1Cc1ccco1	1.3	0.7	80.1*
C=CCN1C(=O)C(Cc2ccc(OC)cc2)S/C1=N\N=C/c1ccco1 (centres undefined)	-6.2	-5.0	2.1
CCc1noc(C)c1C(=O)OC(C)C(=O)N1CC(=O)Nc2ccccc21 (centres undefined)	/	2.7	3.1
CC(C(=O)N1CCCC(C(N)=O)C1)N(C)Cc1cccc(C(F)(F)F)c1 (centres undefined)	/	-6.0	1.4
O=c1c(C=NC2CC2)c(-c2ccccc2)[nH]n1-c1nc2ccccc2s1	3.1	59.5*	2.9
COc1ncccc1CNS(=O)(=O)c1ccccc1F	/	-9.8	9.7
COc1ccccc1CNc1ccc(S(=O)(=O)Cc2ccc(Cl)cc2)nn1	-6.1	-5.0	-1.4
O=C1/C(=C/c2cc3cc(Br)ccc3o2)Oc2c1ccc(O)c2CN1CCOCC1	-4.3	-3.5	28.1
CCCn1nc(C(=O)O)c2c1CCC(N1Cc3nc(C)n(C)c(=O)c3C1)C2 (centres undefined)	/	-5.9	6.0
Cc1ccc(Nc2nc3c([nH]2)c(=O)n(C)c(=O)n3C)cc1	-10.6	-5.0	6.0
CCCCC(=O)Nc1cc([N+](=O)[O-])ccc1OC	/	-5.4	0.7
NC(=O)c1cccnc1N1CCC(CO)(Cc2ccccc2)CC1	-7.2	-1.1	2.0
